# Reference: PubChem BioAssay
# “And” between values parts separate entries of the source, which are not always exact repeats. Identical values can stand only once. Inconclusive results are not listed. For some of these results: Potency and affinity values are given separately. The source made the active and inactive calls. Unless noted, no rule for the calls is given here.
# What was measured:
# [1] = liver-stage malaria parasite growth inhibition, primary screen, cell-based, HepG2, luciferase luminescence, HepG2 viability (AID 624349; in the data active = parasite load remaining mostly below about 12%, no sharp cut-off; inactive = mostly above about 10%;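 also: 100% = mean of DMSO negative control wells on the same plate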); details: P. berghei liver stage in HepG2, luciferase luminescence, concentration not given here; parasite load remaining: stronger effect = lower value; viability: measured here: HepG2 viability without parasites
# [2] = target: 6-phosphogluconate dehydrogenase, decarboxylating (Homo sapiens) (UniProt P52209); experiment: 6PGD enzyme inhibitors, primary screen, biochemical, human, recombinant enzyme, NADPH absorbance (AID 1159550;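 active = at least 20% inhibition of 6-phosphogluconate dehydrogenase activity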); details: recombinant 6PGD, NADPH absorbance 341 nm; at 10 µM; stronger effect = higher value
# [3] = tested on: Aerobactin synthetase IucA (Klebsiella pneumoniae hvKP1); experiment: Biochemical IucA enzyme inhibition primary screen of the Spectrum library (AID 1346200); details: malachite green pyrophosphate, A620, at 8 µM, stronger effect = lower value;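 also: 100% = wells without compound and 0% = wells lacking enzyme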
# [4] = target: Mitogen-activated protein kinase 7 (Homo sapiens) (UniProt Q13164); experiment: ERK5 transactivation activators in reporter cells, primary screen, cell-based, HTS (AID 1508626;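 active = luciferase signal above three times the same-plate solvent-only control wells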;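 also: luciferase driven by Gal4-ERK5 fusion binding five Gal4 sites before minimal TATA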); details: HeLa Gal4-ERK5 transactivation, 18 h, at 5 µM, stronger effect = higher value
# [5] = sensitizers of A549 cells to miR-34 induction, primary screen, imaging, A549 dox-inducible miR-34, nuclei and caspase counts (AID 1347080;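 active = compounds whose cell count with miR-34 switched on is under 0.7 times the count with it off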); details: A549 miR-34 inducible, Hoechst nuclei count, 48 h
# [6] = survival rescue of mitochondrial mutant cells in low glucose, primary screen, MELAS cybrids, Rieske KO mouse fibroblasts, CellTiter-Glo (AID 1508586;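 active = mean z-score across replicates of 1.96 or higher in either the MELAS or the Rieske mutant cell line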;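 also: z relative to plate mean and SD of compound and empty wells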)
# [7] = viability rescue of complex I mutant cybrids, primary screen, cell-based, galactose medium, ATP luminescence (AID 1645843;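 active = z-score of at least 1.8 in each of two replicates, scored against plate mean and spread of sample wells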;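 also: positive z means more ATP and so rescue of galactose-driven cybrid death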); details: complex I mutant cybrid cells, 72 h, stronger effect = higher value
# [8] = polyglutamine-triggered caspase-3 activation inhibitors, cell-based (AID 1583); details: polyglutamine-induced caspase-3 activation, cell assay; stronger effect = higher value;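 tested at 10 µM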
# [9] = target: Huntingtin (Homo sapiens) (UniProt P42858); experiment: inhibitors of mutant Htt aggregation in vitro, dose response, QA1 (AID 1584); details: in vitro mutant huntingtin aggregation assay; confirmation test; at 10 µM; stronger effect = lower value
# [10] = inhibitors of polyQ aggregate elongation, biochemical, solid-phase synthetic aggregates, QA3 (AID 1585); details: biotin-polyQ incorporation; EC50: measured here: elongation inhibition potency; inhibition: at 100 µM, stronger effect = higher value
# [11] = suppressors of polyQ aggregation in yeast, 75Q-TubU reporter (AID 1593); details: Yeast 75Q polyglutamine aggregation reporter
# [12] = rescue of polyQ-huntingtin neuronal dysfunction in worms, whole organism, C. elegans mechanosensory neurons, N-terminal huntingtin (AID 1599); details: touch response, stronger effect = higher value
# [13] = inhibitors of mitochondrial cytochrome c release, biochemical, purified mitochondria (AID 1603); details: stronger effect = lower value;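 also: mouse liver mitochondria challenged with calcium chloride; signal normalized to the plate average as 100%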
# [14] = inhibitors of polyQ protein aggregation (AID 1604); details: polyglutamine-induced protein aggregation inhibition assay; stronger effect = higher value; tested at 2.5 µM
# [15] = enhancers of glutamate uptake in motor neurons, MN-1 cell line (AID 1612); details: MN-1 motor neuron cells, stronger effect = higher value;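 also: tested at 1 µM final; 0% = mean of DMSO vehicle wells on each plate; positive means more glutamate uptake than control and negative means less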
# [16] = reducers of polyQ inclusions in PC12 cells, cell-based, NGF-treated PC12, GFPQ80 (AID 1614); details: PC12 NGF-treated GFP-polyQ80 inclusion reduction;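 also: lower means fewer inclusions and 0 means no inclusions at all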
# [17] = suppressors of polyglutamine aggregation in yeast, 75Q-TubH (AID 1616); details: S. cerevisiae 75Q-TubH polyglutamine aggregation suppression; stronger effect = higher value
# [18] = mitochondrial permeability transition inhibitors (AID 1580); details: isolated mitochondria, permeability transition inhibition
# [19] = polyglutamine aggregation reduction, turbidity readout, qthio, single concentration 25 µM screen (AID 1588); details: at 25 µM, stronger effect = lower value
# [20] = hESC survival regulators, cell-based (AID 493140); details: human embryonic stem cell survival screen; stronger effect = higher value;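 also: cells exposed to compounds for four days before counting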
# [21] = target: NAD(+) hydrolase SARM1 (Homo sapiens) (UniProt Q6SZW1); experiment: SARM1 TIR NADase inhibitors, cell lysate, NAD-Glo luminescence (AID 1508614;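 active = compound whose remaining NAD level is above about 45 nM, limit read from the data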;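 also: higher remaining NAD means stronger inhibition of SARM1 NADase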); details: SAM-TIR HEK293T lysate NADase, at 1 µM, stronger effect = higher value
# [22] = measured here: relative caspase fold change +Dox/-Dox
# [23] = measured here: total cells with miR-34 induction, stronger effect = lower value
# [24] = measured here: total cells without miR-34 induction
# [25] = MELAS cybrid survival, CellTiter-Glo 48 h, stronger effect = higher value
# [26] = Rieske KO mouse fibroblast survival, CellTiter-Glo 72 h
# 6-phosphogluconate dehydrogenase, decarboxylating (Homo sapiens), sequence (P52209 whole entry, looked up): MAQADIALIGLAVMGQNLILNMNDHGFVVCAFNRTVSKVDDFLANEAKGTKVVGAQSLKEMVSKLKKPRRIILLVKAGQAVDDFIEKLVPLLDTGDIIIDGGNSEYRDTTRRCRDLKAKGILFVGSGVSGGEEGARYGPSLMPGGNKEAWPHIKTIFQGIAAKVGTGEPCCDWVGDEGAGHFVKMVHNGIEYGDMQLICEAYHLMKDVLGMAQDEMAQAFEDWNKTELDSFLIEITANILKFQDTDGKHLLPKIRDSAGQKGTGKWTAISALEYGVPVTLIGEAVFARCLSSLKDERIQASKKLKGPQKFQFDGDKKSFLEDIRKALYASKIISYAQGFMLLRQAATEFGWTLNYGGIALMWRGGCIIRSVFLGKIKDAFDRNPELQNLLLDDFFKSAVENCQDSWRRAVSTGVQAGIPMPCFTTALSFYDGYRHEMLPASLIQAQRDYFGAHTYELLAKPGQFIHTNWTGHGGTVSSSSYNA
# Mitogen-activated protein kinase 7 (Homo sapiens), sequence (Q13164 whole entry, looked up, the tested form may be a part): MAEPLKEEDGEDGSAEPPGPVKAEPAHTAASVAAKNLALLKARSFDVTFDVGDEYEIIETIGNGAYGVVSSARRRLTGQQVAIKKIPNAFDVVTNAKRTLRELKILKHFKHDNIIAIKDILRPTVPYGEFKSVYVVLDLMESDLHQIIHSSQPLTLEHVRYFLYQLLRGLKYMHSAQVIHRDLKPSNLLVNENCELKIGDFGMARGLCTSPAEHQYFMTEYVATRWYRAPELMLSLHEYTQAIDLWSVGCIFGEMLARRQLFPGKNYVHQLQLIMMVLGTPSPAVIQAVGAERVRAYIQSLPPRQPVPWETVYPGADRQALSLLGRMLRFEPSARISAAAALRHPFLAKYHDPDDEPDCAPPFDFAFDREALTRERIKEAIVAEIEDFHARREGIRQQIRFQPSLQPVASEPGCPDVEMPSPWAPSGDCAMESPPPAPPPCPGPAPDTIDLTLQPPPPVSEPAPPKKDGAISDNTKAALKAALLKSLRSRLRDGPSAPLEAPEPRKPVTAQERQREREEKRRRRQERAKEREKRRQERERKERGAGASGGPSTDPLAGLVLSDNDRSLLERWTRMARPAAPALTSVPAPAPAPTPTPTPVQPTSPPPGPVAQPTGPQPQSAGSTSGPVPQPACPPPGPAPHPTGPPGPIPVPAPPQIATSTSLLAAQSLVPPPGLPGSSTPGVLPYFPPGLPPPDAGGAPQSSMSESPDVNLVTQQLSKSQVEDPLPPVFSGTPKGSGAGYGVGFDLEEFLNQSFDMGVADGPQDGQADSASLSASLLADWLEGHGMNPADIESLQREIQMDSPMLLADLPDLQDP
# Huntingtin (Homo sapiens), sequence (P42858 whole entry, looked up): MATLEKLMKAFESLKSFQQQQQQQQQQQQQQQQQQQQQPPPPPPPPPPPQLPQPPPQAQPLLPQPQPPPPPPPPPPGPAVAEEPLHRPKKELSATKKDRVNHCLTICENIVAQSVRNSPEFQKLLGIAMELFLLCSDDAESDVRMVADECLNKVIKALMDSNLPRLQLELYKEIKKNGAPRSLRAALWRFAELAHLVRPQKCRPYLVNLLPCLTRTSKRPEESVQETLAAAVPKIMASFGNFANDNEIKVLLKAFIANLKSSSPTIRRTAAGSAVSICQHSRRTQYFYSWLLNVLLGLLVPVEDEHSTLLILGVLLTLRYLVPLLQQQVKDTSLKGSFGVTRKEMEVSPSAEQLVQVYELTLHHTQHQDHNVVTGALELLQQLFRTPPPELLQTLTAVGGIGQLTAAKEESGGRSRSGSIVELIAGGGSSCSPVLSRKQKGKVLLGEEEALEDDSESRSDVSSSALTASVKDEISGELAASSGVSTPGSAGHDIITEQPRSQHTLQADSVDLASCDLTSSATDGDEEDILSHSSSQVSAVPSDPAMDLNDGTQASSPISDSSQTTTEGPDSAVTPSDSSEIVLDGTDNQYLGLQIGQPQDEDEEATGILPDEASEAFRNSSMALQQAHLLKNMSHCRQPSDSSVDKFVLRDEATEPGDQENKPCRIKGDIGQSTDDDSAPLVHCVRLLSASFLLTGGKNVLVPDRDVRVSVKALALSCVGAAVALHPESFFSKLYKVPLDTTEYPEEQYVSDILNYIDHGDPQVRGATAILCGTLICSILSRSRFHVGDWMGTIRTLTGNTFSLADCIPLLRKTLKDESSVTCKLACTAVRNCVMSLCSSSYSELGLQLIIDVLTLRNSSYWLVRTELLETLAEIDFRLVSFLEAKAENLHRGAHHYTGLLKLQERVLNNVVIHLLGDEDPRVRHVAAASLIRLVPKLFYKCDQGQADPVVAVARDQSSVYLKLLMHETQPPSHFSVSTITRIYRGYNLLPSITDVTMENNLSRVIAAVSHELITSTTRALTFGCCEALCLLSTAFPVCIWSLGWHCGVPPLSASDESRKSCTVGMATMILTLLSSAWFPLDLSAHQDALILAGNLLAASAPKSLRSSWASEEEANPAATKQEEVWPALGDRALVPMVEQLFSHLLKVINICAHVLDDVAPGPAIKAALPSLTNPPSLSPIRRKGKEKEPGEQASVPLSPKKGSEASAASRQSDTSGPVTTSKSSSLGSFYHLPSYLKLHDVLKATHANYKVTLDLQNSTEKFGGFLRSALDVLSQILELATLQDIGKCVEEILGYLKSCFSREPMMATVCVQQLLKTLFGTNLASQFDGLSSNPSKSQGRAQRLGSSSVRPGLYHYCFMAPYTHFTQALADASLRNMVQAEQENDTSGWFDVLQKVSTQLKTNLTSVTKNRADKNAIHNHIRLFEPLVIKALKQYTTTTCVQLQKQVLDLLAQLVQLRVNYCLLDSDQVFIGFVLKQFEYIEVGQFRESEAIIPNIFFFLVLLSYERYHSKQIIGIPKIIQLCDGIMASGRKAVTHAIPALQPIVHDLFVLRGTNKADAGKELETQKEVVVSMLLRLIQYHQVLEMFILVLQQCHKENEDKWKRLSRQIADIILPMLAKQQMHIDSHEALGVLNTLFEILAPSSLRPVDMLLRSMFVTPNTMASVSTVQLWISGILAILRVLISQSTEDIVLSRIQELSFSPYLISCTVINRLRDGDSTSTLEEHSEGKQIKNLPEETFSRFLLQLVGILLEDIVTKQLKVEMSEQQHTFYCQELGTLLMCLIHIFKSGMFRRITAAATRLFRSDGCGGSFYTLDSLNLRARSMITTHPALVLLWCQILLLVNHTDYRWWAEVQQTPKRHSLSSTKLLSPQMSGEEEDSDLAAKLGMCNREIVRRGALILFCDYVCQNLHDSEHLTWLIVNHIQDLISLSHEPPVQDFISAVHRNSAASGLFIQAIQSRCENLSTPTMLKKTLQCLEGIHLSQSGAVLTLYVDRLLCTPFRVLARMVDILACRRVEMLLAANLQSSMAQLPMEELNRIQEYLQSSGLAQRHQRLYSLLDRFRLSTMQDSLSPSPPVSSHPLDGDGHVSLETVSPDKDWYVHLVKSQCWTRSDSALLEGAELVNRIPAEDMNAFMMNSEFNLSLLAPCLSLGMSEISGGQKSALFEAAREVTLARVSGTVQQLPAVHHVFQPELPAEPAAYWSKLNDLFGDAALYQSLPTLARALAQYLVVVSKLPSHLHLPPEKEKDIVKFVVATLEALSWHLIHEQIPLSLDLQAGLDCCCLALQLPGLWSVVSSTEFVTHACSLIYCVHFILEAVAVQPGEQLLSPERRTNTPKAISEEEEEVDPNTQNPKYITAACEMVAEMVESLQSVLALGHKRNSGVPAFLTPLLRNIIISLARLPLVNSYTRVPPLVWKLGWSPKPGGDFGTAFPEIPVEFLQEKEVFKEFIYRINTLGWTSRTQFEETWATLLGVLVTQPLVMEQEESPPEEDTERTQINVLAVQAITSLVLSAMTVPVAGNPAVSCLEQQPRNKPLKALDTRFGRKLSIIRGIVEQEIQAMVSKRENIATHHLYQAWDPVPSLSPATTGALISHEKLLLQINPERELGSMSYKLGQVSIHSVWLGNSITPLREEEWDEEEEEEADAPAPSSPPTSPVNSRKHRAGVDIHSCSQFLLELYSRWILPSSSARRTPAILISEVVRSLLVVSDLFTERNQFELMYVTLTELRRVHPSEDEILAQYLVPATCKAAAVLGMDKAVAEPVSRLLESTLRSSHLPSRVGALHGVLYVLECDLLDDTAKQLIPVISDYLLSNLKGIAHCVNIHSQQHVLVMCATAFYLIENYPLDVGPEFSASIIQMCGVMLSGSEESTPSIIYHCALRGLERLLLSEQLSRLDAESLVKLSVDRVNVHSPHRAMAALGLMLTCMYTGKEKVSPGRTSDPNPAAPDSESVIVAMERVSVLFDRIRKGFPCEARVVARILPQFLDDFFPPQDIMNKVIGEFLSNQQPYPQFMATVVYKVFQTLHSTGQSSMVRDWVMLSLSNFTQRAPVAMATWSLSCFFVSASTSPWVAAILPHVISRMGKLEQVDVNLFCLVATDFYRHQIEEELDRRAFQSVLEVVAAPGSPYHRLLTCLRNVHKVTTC
smiles,measurement,setting,value
NNCc1ccccc1,parasite load remaining,[1],106% (inactive)
same,viability,[1],91.4%
same,inhibition,[2],9.93% (inactive)
same,activity remaining,[3],105% (inactive)
C[C@@H]1C(=O)O[C@H]2[C@H]1CC[C@@]1(C)C=CC(=O)[C@@]3(C)O[C@@]213,inhibition,[2],-5.96% (inactive)
same,activity remaining,[3],112% (inactive)
same,luciferase signal,[4],108 AU (inactive)
CC(C)(C)C(=O)C(Oc1ccc(Cl)cc1)n1cncn1 (stereo not given),inhibition,[2],12.8% (inactive)
same,activity remaining,[3],127% (inactive)
same,luciferase signal,[4],44 AU (inactive)
CNNC,inhibition,[2],-3.38% (inactive)
same,activity remaining,[3],86.5% (inactive)
same,luciferase signal,[4],32 AU (inactive)
CCNc1nc(Cl)nc(NC(C)C)n1,inhibition,[2],7.64% (inactive)
same,activity remaining,[3],97.8% (inactive)
same,fold change,[5]; stronger effect = lower value,0.888 (inactive)
same,fold change,[5]; [22],0.465
same,cell count,[5]; [23],8110
same,cell count,[5]; [24],9140
same,z-score,[6]; [25],3.44 (active)
same,z-score,[6]; [26],-0.553
same,luciferase signal,[4],36 AU (inactive)
same,z-score,[7],0.59 (inactive)
CC(C)N1C(=O)c2ccccc2NS1(=O)=O,inhibition,[2],-1.1% (inactive)
same,activity remaining,[3],106% (inactive)
same,luciferase signal,[4],92 AU (inactive)
Cc1cc2c(C(C)C)c(O)c(O)c(C=O)c2c(O)c1-c1c(C)cc2c(C(C)C)c(O)c(O)c(C=O)c2c1O,inhibition,[8],60.9%
same,aggregation ratio,[9],0.119
same,EC50,[10],57 µM
same,inhibition,[10],68% (active)
same,score,[11],1.78
same,rescue above control,[12],0
same,cytochrome c release ratio,[13],0.19
same,inhibition of aggregation,[14],19.1%
same,glutamate uptake change,[15],-53.4%
same,inclusion score,[16],0
same,aggregation suppression score,[17],0.368
same,inhibition,[2],14.1% (inactive) and -10.8% (inactive)
same,activity remaining,[3],96.1% (inactive) and 125% (inactive)
same,z-score,[6]; [25],-0.449 (inactive) and -0.0386 (inactive)
same,z-score,[6]; [26],-0.0272 and 0.0258
O=C(O)c1ccccc1-c1c2cc(Br)c(=O)cc-2oc2[c]([Hg])c(O)c(Br)cc12,EC50,[18],10 µM (active)
same,inhibition,[8],39.1%
same,EC50,[10],38 µM
same,inhibition,[10],61.6% (active)
same,aggregation (% of control),[19],41.9% (active)
same,score,[11],0.07
same,rescue above control,[12],0
same,cytochrome c release ratio,[13],1.39
same,inhibition of aggregation,[14],57.7%
same,glutamate uptake change,[15],-7.36%
same,aggregation suppression score,[17],0.0281
same,survival,[20],18.6 (inactive)
same,parasite load remaining,[1],62.4% (inactive) and 40.3% (inactive)
same,viability,[1],57.8% and 97.8%
same,inhibition,[2],2.12% (inactive)
same,activity remaining,[3],-1.02% (active)
same,fold change,[5]; stronger effect = lower value,0.908 (inactive)
same,fold change,[5]; [22],2.08
same,cell count,[5]; [23],11900
same,cell count,[5]; [24],13100
same,remaining NAD,[21],56 nM (active)
same,luciferase signal,[4],52 AU (inactive)
COc1cc([C@@H]2c3cc4c(cc3[C@H](OC(C)=O)[C@H]3COC(=O)[C@H]23)OCO4)cc(OC)c1OC,inhibition,[2],-6.91% (inactive)
same,activity remaining,[3],112% (inactive)
same,luciferase signal,[4],244 AU (active)
CCCC(C)C1(CC)C(=O)NC(=O)NC1=O (stereo not given),inhibition,[8],8.8%
same,score,[11],1.08
same,rescue above control,[12],-0.14
same,cytochrome c release ratio,[13],0.79
same,inhibition of aggregation,[14],-14.3%
same,glutamate uptake change,[15],8.51%
same,inclusion score,[16],2
same,aggregation suppression score,[17],0.96
same,parasite load remaining,[1],22.1% (inactive)
same,viability,[1],103%
same,inhibition,[2],-1.31% (inactive)
same,activity remaining,[3],95.4% (inactive)
same,fold change,[5]; stronger effect = lower value,0.918 (inactive)
same,fold change,[5]; [22],2.52
same,cell count,[5]; [23],11200
same,cell count,[5]; [24],12200
same,z-score,[6]; [25],0.13 (inactive)
same,z-score,[6]; [26],-0.121
same,luciferase signal,[4],60 AU (inactive)
